Laboratory results from PubChem BioAssay (NCATS).
Values joined by “and” are separate entries in the source; they are usually repeats but may differ in a detail not shown here. Equal entries are not always repeated. Records with an inconclusive call do not appear. The source holds several records for some structures; these can differ, active in one and inactive in another. Active and inactive are the calls of the source. Unless noted, the call rests on the fitted dose curve; in most records, active means well fitted curve in the direction sought with a large enough effect; inconclusive means small, poorly fitted or top-dose-only effect, or another doubt; inactive means no such curve, though single readings can be large; an effect the other way counts as inactive or inconclusive.

Tests used:
[1] = target: Cytochrome P450 2C9 (Homo sapiens) (UniProt P11712); assay: qHTS Assay for Inhibitors and Substrates of Cytochrome P450 2C9 (AID 883); further: on the % scale 0 is the no-effect control and ±100 the full control effect; nearly all actives have a fitted effect of over 60% in size
Summary of the method: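 Human CYP2C9 (10nM) with Luciferin-H at 100uM (its KM) in 25mM KPO4; compound preincubated 10 min at 37C, then NADPH regeneration for 60 min at 37C. Luciferin read by luminescence after detection reagent; normalized to 57uM sulphaphenazole as full inhibition.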

[2] = target: Cytochrome P450 3A4 (Homo sapiens) (UniProt P08684); assay: qHTS Assay for Inhibitors and Substrates of Cytochrome P450 3A4 (AID 884); further: series mostly up to about 57 µM; on the % scale 0 is the no-effect control and ±100 the full control effect; nearly all actives have a fitted effect of over 50% in size
Summary of the method: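 20 nM human CYP3A4 with 25 uM Luciferin-PPXE (at KM) in 200 mM KPO4, preincubated 10 min with compound; NADPH regeneration started a 60 min RT reaction. Luciferin detected by luminescence, normalized to 57 uM ketoconazole as full inhibition.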

[3] = target: Cytochrome P450 2C19 (Homo sapiens) (UniProt P33261); assay: qHTS Assay for Inhibitors and Substrates of Cytochrome P450 2C19 (AID 899); further: nearly all actives have a fitted effect of over 60% in size; further: potency means the concentration at half of the fitted maximal effect; on activity, negative = inhibition: on the % scale 0 is the no-effect control and ±100 the full control effect
Summary of the method: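 5 nM human CYP2C19 with 10uM Luciferin-H EGE (at KM) in 50mM KPO4, compound preincubated 10 min at 37C, then NADPH regeneration for 60 min at 37C. Luciferin read by luminescence after detection reagent; normalized to 57uM ketoconazole as full inhibition.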

[4] = qHTS for Inhibitors of Plasmodium falciparum (DD2) proliferation (AID 504314);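 further: parasite DNA measured by SYBR Green fluorescence after red cell lysis; plate controls were DMSO vehicle for no effect and artemisinin wells for full effect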
Summary of the method: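 Erythrocytes infected with P. falciparum (0.3% parasitemia, 2.5% hematocrit final) were incubated with compounds for 72 h at 37C, 5% CO2. Parasite DNA was detected by SYBR Green I fluorescence after saponin/Triton lysis, normalized to artemisinin (0.29 uM) and DMSO controls.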

[5] = qHTS for Inhibitors of Plasmodium falciparum (GB4) proliferation (AID 504315); further: nearly all actives have a fitted effect of over 50% in size; further: potency means the concentration at half of the fitted maximal effect;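 on activity change, negative = inhibition: 0% = DMSO vehicle and -100% = 0.29 µM artemisinin control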
Summary of the method: (§1)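 Erythrocytes infected with P. falciparum line (0.3% parasitemia, 2.5% hematocrit final) incubated with compounds 72 h at 37 °C, 5% CO2; SYBR Green lysis buffer added, fluorescence read next day. Normalized to 0.29 uM artemisinin and DMSO.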

[6] = qHTS for Inhibitors of Plasmodium falciparum (7G8) proliferation (AID 504316); further: nearly all actives have a fitted effect of over 65% in size; further: potency means the concentration at half of the fitted maximal effect;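 on activity change, negative = inhibition: series mostly up to about 6.7 µM; 0% = DMSO vehicle and -100% = 0.29 µM artemisinin full kill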
Summary of the method: as §1

[7] = qHTS for Inhibitors of Plasmodium falciparum (HB3) proliferation (AID 504318); further: nearly all actives have a fitted effect of over 60% in size; further: potency means the concentration at half of the fitted maximal effect;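 on activity change, negative = inhibition: 0% = DMSO vehicle and -100% = artemisinin control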
Summary of the method: as §1

[8] = qHTS for Inhibitors of Plasmodium falciparum (CP250) proliferation (AID 504320);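 further: plate controls were DMSO vehicle for no effect and 0.29 µM artemisinin control for full effect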
Summary of the method: as §1

[9] = target: Atrial natriuretic peptide receptor 1 (Homo sapiens) (UniProt P16066); assay: Natriuretic polypeptide receptor (hNpr1) antagonism - Pilot CMLD screen (AID 1347052; calls by dose curve;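 further: cGMP level read as GloSensor luciferase luminescence after agonist stimulation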; further: potency means the concentration at half of the fitted maximal effect;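 on activity change, negative = inhibition: HEK293 cells with hNpr1 stimulated by hNppA peptide at 0.1 nM; series mostly up to about 9.2 µM; on the % scale 0 is the no-effect control and ±100 the full control effect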)
[10] = target: Cytochrome P450 3A4 (Homo sapiens) (UniProt P08684); assay: qHTS Assay for Activators of Cytochrome P450 3A4 (AID 885); further: nearly all actives have a fitted effect of over 65% in size
Summary of the method: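 20nM CYP3A4 + 25uM Luciferin-PPXE (=KM), 200mM KPO4; cpd 10 min RT; NADPH regen, 60 min RT; stop w/ detection buffer, 20 min; luminescence. Normalized to 57 uM ketoconazole.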

[11] = target: Cytochrome P450 2D6 (Homo sapiens) (UniProt P10635); assay: qHTS Assay for Inhibitors and Substrates of Cytochrome P450 2D6 (AID 891);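 further: luciferin methyl ether substrate demethylated by CYP2D6 with NADPH regeneration; on the % scale 0 is the no-effect control and ±100 the full control effect; nearly all actives have a fitted effect of over 60% in size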
Summary of the method: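 Human CYP2D6 (5 nM) with 30 uM Luciferin-ME EGE (at Km) in 100 mM KPO4, compound preincubated 10 min, then NADPH regeneration system for 60 min at room temperature. Luciferin read by luminescence; normalized to 1.43 uM quinidine.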

Chain of Cytochrome P450 2C19 (Homo sapiens) (P33261 whole entry, looked up): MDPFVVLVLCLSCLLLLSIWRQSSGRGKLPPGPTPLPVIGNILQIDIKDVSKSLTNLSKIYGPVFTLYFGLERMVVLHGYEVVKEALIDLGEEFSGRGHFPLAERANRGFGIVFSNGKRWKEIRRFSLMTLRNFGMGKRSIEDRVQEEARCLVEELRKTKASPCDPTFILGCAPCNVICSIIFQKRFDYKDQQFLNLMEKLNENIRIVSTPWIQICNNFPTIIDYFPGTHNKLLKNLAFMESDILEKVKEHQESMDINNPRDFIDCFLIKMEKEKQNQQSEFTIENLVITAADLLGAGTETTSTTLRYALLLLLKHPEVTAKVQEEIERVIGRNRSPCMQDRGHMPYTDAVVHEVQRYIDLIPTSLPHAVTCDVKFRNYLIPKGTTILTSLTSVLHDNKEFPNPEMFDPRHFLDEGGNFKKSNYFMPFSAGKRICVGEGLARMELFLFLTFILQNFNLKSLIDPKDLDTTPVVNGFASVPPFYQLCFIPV
Chain of Cytochrome P450 2C9 (Homo sapiens) (P11712 whole entry, looked up): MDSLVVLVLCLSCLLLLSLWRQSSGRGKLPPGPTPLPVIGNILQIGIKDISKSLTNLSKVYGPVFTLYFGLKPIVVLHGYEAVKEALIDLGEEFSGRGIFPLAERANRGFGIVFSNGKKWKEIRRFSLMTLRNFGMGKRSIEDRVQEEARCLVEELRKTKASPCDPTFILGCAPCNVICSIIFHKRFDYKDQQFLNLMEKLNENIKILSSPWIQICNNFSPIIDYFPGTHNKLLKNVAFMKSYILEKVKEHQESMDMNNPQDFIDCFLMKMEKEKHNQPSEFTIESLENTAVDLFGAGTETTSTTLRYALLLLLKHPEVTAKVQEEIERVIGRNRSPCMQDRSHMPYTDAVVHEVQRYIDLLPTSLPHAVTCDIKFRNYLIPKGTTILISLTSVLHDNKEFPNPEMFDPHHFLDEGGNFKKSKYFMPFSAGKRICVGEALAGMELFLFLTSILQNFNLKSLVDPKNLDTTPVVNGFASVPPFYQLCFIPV
Chain of Cytochrome P450 3A4 (Homo sapiens) (P08684 whole entry, looked up): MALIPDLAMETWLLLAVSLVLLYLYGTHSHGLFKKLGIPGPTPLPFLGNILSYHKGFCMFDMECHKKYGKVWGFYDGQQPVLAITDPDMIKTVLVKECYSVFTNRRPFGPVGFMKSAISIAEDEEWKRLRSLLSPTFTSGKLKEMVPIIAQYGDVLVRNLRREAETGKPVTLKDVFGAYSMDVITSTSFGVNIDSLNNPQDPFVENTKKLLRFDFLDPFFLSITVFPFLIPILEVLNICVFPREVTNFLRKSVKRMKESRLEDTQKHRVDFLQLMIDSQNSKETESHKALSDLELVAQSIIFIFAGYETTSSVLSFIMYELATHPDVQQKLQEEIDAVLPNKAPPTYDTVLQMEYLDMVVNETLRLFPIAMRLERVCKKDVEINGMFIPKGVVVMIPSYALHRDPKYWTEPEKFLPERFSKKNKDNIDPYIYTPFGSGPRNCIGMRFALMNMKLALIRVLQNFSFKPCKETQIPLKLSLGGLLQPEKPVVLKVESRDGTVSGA
Chain of Atrial natriuretic peptide receptor 1 (Homo sapiens) (P16066 whole entry, looked up): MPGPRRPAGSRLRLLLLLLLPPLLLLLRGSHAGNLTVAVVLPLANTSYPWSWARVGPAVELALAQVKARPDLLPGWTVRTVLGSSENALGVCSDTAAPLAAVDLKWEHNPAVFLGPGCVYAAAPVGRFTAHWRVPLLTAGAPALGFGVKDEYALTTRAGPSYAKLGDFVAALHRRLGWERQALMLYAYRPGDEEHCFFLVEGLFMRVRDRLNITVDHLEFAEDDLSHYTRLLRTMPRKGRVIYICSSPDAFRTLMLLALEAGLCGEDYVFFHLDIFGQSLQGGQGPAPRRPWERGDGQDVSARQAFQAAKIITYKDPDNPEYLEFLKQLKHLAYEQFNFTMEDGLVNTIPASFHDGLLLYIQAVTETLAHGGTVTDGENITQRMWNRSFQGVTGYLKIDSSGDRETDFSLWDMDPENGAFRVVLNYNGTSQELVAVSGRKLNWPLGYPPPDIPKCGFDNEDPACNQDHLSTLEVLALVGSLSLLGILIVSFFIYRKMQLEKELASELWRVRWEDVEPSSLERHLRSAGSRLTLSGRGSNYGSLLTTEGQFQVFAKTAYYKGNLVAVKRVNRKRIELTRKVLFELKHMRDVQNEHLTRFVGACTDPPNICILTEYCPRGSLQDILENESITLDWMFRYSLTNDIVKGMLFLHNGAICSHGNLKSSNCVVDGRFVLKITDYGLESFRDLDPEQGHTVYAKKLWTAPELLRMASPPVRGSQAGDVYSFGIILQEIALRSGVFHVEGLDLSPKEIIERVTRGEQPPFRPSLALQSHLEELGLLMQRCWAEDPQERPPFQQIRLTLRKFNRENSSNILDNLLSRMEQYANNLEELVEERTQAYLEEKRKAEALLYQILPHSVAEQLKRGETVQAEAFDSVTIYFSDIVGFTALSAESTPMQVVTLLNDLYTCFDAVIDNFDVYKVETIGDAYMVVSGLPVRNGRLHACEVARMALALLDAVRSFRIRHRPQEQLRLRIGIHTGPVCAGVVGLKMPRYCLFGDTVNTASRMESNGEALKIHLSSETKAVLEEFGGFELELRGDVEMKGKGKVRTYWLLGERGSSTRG
Chain of Cytochrome P450 2D6 (Homo sapiens) (P10635 whole entry, looked up): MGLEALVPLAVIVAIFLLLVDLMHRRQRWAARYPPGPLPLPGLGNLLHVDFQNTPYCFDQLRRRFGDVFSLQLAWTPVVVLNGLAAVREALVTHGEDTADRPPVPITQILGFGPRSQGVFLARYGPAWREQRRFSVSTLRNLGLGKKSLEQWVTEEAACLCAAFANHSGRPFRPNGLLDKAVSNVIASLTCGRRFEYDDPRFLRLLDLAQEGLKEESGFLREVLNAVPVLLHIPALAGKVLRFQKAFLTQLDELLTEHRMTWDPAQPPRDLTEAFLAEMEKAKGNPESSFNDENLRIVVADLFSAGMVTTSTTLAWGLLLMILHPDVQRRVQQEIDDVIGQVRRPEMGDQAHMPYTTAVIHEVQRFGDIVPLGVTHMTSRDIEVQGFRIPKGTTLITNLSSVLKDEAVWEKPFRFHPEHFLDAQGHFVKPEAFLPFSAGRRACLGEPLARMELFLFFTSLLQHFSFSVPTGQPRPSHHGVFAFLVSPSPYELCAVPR

COc1ccc(C(=O)Oc2cc(OC)cc(OC)c2C(C)=O)cc1
inactive: activity change, negative = inhibition [1] 19.9% [at 11.4 µM] | activity change, negative = inhibition [2] -16.9% [at 11.4 µM] | activity, negative = inhibition [3] 27.9% [at 11.4 µM] | Potency [4] | Potency [5] | Potency [6] | Potency [7] | Potency [8] | Potency [9]

COC(=O)N[C@@H](CCc1ccccc1)[C@]1(C(C)=O)CCCC1=O
inactive: Potency [4] | Potency [5] | Potency [6] | Potency [7] | Potency [8] | Potency [9]

CCCCCCCC1=Cc2ccccc2C(CC(C)=O)N1C(=O)OC (centres undefined)
active: Potency [3] 2510 nM | Potency [7] 1690 nM
inactive: activity change, positive = activation [10] -59.5% [at 11.4 µM] | Potency [4] | Potency [5] | Potency [9]
1.69 µM (active) and inactive: Potency [6]

CCCC[C@@H]1CN2[C@H](c3ccc(Br)cc3)[C@H](C)CC[C@H]2C(=O)O1
active: Potency [3] 3980 nM | Potency [9] 944 nM
inactive: activity change, positive = activation [10] -42.5% [at 11.4 µM] | Potency [4] | Potency [5] | Potency [6] | Potency [7] | Potency [8]

OC[C@H]1O[C@H](C#Cc2ccc(F)cc2F)C=C[C@H]1O
inactive: Potency [4] | Potency [5] | Potency [6] | Potency [7] | Potency [8] | Potency [9]

CCCCCCCC1=CC2=CC(=O)C(C)(O)C(=O)C2=CN1CCCC (centres undefined)
inactive: activity change, negative = inhibition [1] 13.4% [at 11.4 µM] | activity change, negative = inhibition [2] -26.9% [at 11.4 µM] | activity, negative = inhibition [3] 80.9% [at 11.4 µM] | Potency [4] | Potency [5] | Potency [6] | Potency [7] | Potency [8] | Potency [9]

COc1cccc2c1[C@H](C=Cc1ccccc1)[C@@H]([C@H](O)COC(C)=O)OC2
inactive: Potency [4] | Potency [5] | Potency [6] | Potency [7] | Potency [8] | Potency [9]

Cc1c(O)c(=O)c2ccccc2n1C
inactive: activity change, negative = inhibition [1] 25.8% [at 11.4 µM] | activity change, negative = inhibition [2] 0.317% [at 11.4 µM] | activity change, negative = inhibition [11] 2.15% [at 11.4 µM] | activity, negative = inhibition [3] 73.4% [at 11.4 µM] | Potency [4] | Potency [5] | Potency [6] | Potency [7] | Potency [8] | Potency [9]

COC(=O)C12CC3(CCC4C5C(C(OCc6ccccc6)C41)C52)OCCO3 (centres undefined)
inactive: activity change, negative = inhibition [2] -29.8% [at 11.4 µM] | Potency [4] | Potency [5] | Potency [6] | Potency [7] | Potency [8] | Potency [9]
active: Potency [3] 1580 nM

CC1=CC[C@@H](C)O[C@@]2(C1)C(=O)Nc1cccc(Br)c12
inactive: Potency [4] | Potency [5] | Potency [6] | Potency [8] | Potency [9]

CC(C)CON=C1C[C@@H](O)[C@@H](O)[C@@H]2[C@H]3C(=O)N([C@@H](C)c4ccccc4)C(=O)[C@@H]3CC[C@H]12
inactive: Potency [4] | Potency [5] | Potency [6] | Potency [8] | Potency [9]

COC(=O)C(Cc1cc(Br)c(OC)c(Br)c1O)=NO
inactive: Potency [4] | Potency [5] | Potency [6] | Potency [8] | Potency [9]

C[C@@H](ON=C1[C@H]2CCn3c(=O)n(-c4ccccc4)c(=O)n3[C@@H]2[C@H](O)[C@@H]2O[C@H]12)c1cn([C@@H]2COC[C@@H]2O)nn1
inactive: Potency [4] | Potency [5] | Potency [6] | Potency [8] | Potency [9]

COc1cccc(CO[C@H]2C=C[C@@H](c3ccccc3)O[C@H]2COC(C)=O)c1
inactive: Potency [4] | Potency [5] | Potency [6] | Potency [8] | Potency [9]

COc1ccc(-c2nc3c(c4c2C[C@H](c2ccccc2)OC4)CN(C(=O)c2cccnc2)CC3)c(C)c1
inactive: activity, negative = inhibition [4] 2.56% [at 1.12 µM] | Potency [5] | Potency [8] | Potency [9]
active: Potency [6] 1.51 µM and 1.69 µM

C=CCOC(=O)N[C@H](c1ccccc1)C(C(C)=O)C(C)=O
inactive: Potency [4] | Potency [5] | Potency [6] | Potency [8] | Potency [9]

C=CCOC(=O)N[C@@H](CC(C)C)C(C(=O)OC)=C(C)NCc1ccccc1
inactive: Potency [4] | Potency [5] | Potency [6] | Potency [8] | Potency [9]

COC(=O)C1=C(C(=O)OC)[C@@H]2N(C)c3ccccc3[C@@]23CCC(=O)N(CC(C)C)C3=N1
inactive: Potency [4] | Potency [5] | Potency [6] | Potency [8] | Potency [9]

CCCCc1cc2c(cn1)=C(OC(=O)CCC(=O)OC)C(C)(OC(=O)CC)C(=O)C=2 (centres undefined)
inactive: activity, negative = inhibition [4] -0.996% [at 1.12 µM] | Potency [8] | Potency [9]
active: Potency [5] 1690 nM | Potency [6] 1.69 µM

COc1cc2c(cc1OC)[C@@H]1O[C@](c3ccsc3)(C2)Oc2cc(-c3ccccc3)oc(=O)c21
1.9 µM (active) and inactive: Potency [6]
inactive: Potency [4] | Potency [5] | Potency [8] | Potency [9]

CCN1C(=NCCc2cccnc2)NC(CCc2ccccc2)C(C(=O)OC)=C1C (centres undefined)
inactive: Potency [4] | Potency [5] | Potency [6] | Potency [8] | Potency [9]

Cc1cc2c(c(=O)o1)[C@H]1O[C@](c3ccsc3)(Cc3ccccc31)O2
inactive: Potency [4] | Potency [5] | Potency [6] | Potency [8] | Potency [9]
